Results published in PubChem BioAssay (Tox21).
Where “and” joins values, the source holds several entries; their conditions need not be identical. Equal values may be shown once. Inconclusive results are not listed. Where a call stands in place of a potency, no number is given. Some structures have more than one record in an assay (separate samples or runs), and their calls can disagree. Calls of active or inactive are those of the source. Unless noted, the call rests on the fitted dose curve; in most records, active means well fitted curve in the direction sought with a large enough effect in the repeat runs; inconclusive means weak or mixed curves; inactive means no such curve, though single readings can be large; an effect the other way counts as inactive or inconclusive.

How the values were obtained:
[1] = qHTS assay to identify small molecule agonists of the estrogen receptor alpha (ER-alpha) signaling pathway in the presence of an antagonist - cell viability counter screen (AID 1259386);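 further: cells exposed to compounds for 22 h at 37 °C before the viability read; nearly all actives have a fitted effect of over 30% in size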; further: potency means the concentration at half of the fitted maximal effect
Method in brief: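 Viability counter screen using VM7Luc4E2 (full-length ER-alpha, four ERE-luciferase). The cells were treated with compounds alongside ICI-182,780 10.0nM for 22hr, and live-cell protease fluorescence was quantified with CellTiter-Fluor.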

[2] = molecular target: Progesterone receptor (Homo sapiens) (UniProt P06401); test: qHTS assay to identify small molecule agonists of the progesterone receptor (PR) signaling pathway (AID 1346784; calls by dose curve; further: nearly all actives have a fitted effect of over 30% in size)
Method in brief: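 Seed PR-UAS-bla HEK 293T cells (2% charcoal-stripped FBS), incubate 6 hr at 37C; add compounds in DMSO, 16 hr at 37C; add LiveBLAzer B/G substrate, 2 hr RT; read fluorescence intensity.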

[3] = molecular target: Progesterone receptor (Homo sapiens) (UniProt P06401); test: qHTS assay to identify small molecule antagonists of the progesterone receptor (PR) signaling pathway (AID 1346795; active means well fitted inhibition curve with a large enough effect in the signal ratio in the repeat runs, not every such curve was filed as active; the % refers to the signal ratio; further: potency means the concentration at half of the fitted maximal effect)
Method in brief: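 Screening used a GripTite HEK293T line with PR-responsive UAS-beta-lactamase. Cells were challenged with compound in the presence of 1 nM R5020 final for 16 hr at 37C; B/G FRET substrate, 2 hr room temperature, fluorescence.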

[4] = qHTS assay to identify small molecule antagonists of the progesterone receptor (PR) signaling pathway - cell viability counter screen (AID 1346798); further: nearly all actives have a fitted effect of over 50% in size; further: potency means the concentration at half of the fitted maximal effect
Method in brief: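 Measures cytotoxicity in parallel with the PR antagonist reporter read: HEK293T PR-UAS-bla cells get compound and R5020 for 16 hr, and remaining viable cells are quantified by CellTiter-Glo luminescence.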

[5] = qHTS assay to identify small molecule agonists of the progesterone receptor (PR) signaling pathway - cell viability counter screen (AID 1346799; calls by dose curve; further: nearly all actives have a fitted effect of over 45% in size; further: potency means the concentration at half of the fitted maximal effect)
Method in brief: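 Using the same plates as the PR reporter screen, HEK293T PR-UAS-bla cells received compounds for 16 hr at 37C and were then lysed with CellTiter-Glo; luminescence was read 30 min later at room temperature.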

[6] = qHTS assay to identify small molecule antagonists of the TGF-beta/Smad signaling pathway - cell viability counter screen (AID 1346824); further: nearly all actives have a fitted effect of over 50% in size
Method in brief: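 Cytotoxicity counter-screen run in the same wells as the beta-lactamase Smad reporter read: CellTiter-Glo luminescence after 30 min at room temperature. HEK 293T SBE-bla cells had 5 hr compound exposure at 37 C with TGF-beta1 (0.25 ng/mL stock).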

[7] = qHTS assay to identify small molecule agonists of the TGF-beta/Smad signaling pathway (AID 1346859; active means well fitted activation curve with a large enough effect in the signal ratio in the repeat runs, not every such curve was filed as active; the % refers to the signal ratio; further: series mostly up to about 77 µM)
Method in brief: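 Beta-lactamase reporter activity downstream of Smad binding elements was measured in stably transfected HEK 293T cells; compounds were incubated for 5 hr, substrate for 2 hr at room temperature.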

[8] = qHTS assay to identify small molecule agonists of the TGF-beta/Smad signaling pathway - cell viability counter screen (AID 1346829); further: top concentration of the series differs between compounds; nearly all actives have a fitted effect of over 45% in size
Method in brief: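 Tox21 qHTS format: SBE-bla HEK 293T cells treated with DMSO-dissolved compounds for 5 hr; CellTiter-Glo luminescence after 30 min at room temperature.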

[9] = molecular target: Thyrotropin-releasing hormone receptor (Homo sapiens) (UniProt P34981); test: qHTS assay to identify small molecule antagonists of the thyrotropin-releasing hormone receptor (TRHR) signaling pathway (AID 1346877; active means well fitted inhibition curve with a large enough effect in the repeat runs, not every such curve was filed as active; further: series mostly up to about 51 µM)
Method in brief: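 Following an 18 h incubation at 37 °C and a 2 h calcium dye load, TRHR-HEK293 cells were exposed to compound (5 min, room temperature) and challenged with TRH, 1 nM final.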

Progesterone receptor (Homo sapiens), sequence (P06401 whole entry, looked up): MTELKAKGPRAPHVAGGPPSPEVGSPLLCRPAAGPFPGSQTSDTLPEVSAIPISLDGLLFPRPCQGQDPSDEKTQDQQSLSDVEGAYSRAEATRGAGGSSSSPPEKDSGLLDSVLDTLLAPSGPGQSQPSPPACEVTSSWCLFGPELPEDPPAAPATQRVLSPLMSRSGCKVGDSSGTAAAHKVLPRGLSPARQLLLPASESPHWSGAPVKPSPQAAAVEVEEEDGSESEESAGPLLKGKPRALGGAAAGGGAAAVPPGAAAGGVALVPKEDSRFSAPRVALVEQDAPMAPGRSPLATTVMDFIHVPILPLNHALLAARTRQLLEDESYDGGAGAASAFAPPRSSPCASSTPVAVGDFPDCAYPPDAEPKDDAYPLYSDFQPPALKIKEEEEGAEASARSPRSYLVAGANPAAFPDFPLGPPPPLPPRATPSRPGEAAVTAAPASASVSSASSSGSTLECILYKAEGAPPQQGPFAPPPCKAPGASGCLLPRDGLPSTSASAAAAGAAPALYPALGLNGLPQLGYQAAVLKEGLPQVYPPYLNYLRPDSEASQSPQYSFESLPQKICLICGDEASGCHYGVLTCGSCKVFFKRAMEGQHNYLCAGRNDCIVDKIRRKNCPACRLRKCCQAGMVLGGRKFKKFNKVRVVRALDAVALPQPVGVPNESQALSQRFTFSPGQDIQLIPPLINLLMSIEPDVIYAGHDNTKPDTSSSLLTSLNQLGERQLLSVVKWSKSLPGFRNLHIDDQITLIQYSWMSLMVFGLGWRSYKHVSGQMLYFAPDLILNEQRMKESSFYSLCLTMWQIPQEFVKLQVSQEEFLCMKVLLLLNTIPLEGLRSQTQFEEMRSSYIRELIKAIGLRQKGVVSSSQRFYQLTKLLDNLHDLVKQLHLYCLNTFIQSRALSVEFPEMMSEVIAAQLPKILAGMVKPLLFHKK
Thyrotropin-releasing hormone receptor (Homo sapiens), sequence (P34981 whole entry, looked up): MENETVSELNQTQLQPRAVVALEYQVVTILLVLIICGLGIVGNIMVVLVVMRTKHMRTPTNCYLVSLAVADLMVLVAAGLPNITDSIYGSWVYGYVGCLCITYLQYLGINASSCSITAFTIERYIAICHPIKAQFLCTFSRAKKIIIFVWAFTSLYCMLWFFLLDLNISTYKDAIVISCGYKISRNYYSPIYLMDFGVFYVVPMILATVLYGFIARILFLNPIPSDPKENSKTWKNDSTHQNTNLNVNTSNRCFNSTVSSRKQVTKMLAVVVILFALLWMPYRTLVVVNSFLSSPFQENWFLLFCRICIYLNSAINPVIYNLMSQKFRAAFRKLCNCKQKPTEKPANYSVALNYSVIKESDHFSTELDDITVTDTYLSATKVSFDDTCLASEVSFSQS

## CC(C)OB(OC(C)C)OC(C)C
[1]
  Potency: inactive
[2]
  Potency: inactive
[3]
  Potency: inactive
[4]
  Potency: inactive
[5]
  Potency: inactive
[6]
  Potency: inactive
[7]
  outcome: inactive

## COc1cccc2c1C(=O)c1c(O)c3c(c(O)c1C2=O)C[C@@](O)(C(=O)CO)C[C@@H]3O[C@H]1C[C@H](N)[C@H](O)[C@H](C)O1
[1]
  Potency: 24.3 µM (active) and 29.8 µM (active)
[3]
  Potency: 2.73 µM (active) and 9.44 µM (active)
[6]
  Potency: inactive
[8]
  Potency: inactive
[7]
  outcome: inactive
[9]
  Potency: inactive

## CNCCCC12CCC(c3ccccc31)c1ccccc12
[1]
  Potency: inactive
[2]
  Potency: inactive
[4]
  Potency: 13.7 µM (active) and 26.6 µM (active)
[5]
  Potency: 19.3 µM (active) and inactive
[6]
  Potency: inactive
[8]
  Potency: inactive
[7]
  outcome: inactive
[9]
  Potency: inactive

## OC1CCCCCCCCCCC1
[1]
  Potency: inactive
[2]
  Potency: inactive
[3]
  Potency: inactive
[4]
  Potency: inactive
[5]
  Potency: inactive
[6]
  Potency: inactive
[7]
  outcome: inactive
[9]
  Potency: inactive

## O=c1oc(=O)c2cc3c(=O)oc(=O)c3cc12
[1]
  Potency: inactive
[2]
  Potency: inactive
[3]
  Potency: inactive
[4]
  Potency: inactive
[5]
  Potency: inactive
[6]
  Potency: inactive
[7]
  outcome: inactive
[9]
  Potency: inactive

## Nc1ccccc1N
[1]
  Potency: 49.7 µM (active)
[2]
  Potency: inactive
[4]
  Potency: inactive
[5]
  Potency: inactive
[6]
  Potency: inactive
[8]
  Potency: inactive
[7]
  outcome: inactive
[9]
  Potency: inactive

## Cc1c(OCC(F)(F)F)ccnc1CS(=O)c1nc2ccccc2[nH]1 (stereo unspecified)
[2]
  Potency: inactive
[6]
  Potency: inactive
[7]
  outcome: inactive
[9]
  Potency: inactive

## CCC(C)(O)CCCC(C)C (stereo unspecified)
[1]
  Potency: inactive
[2]
  Potency: inactive
[3]
  Potency: inactive
[4]
  Potency: inactive
[5]
  Potency: inactive
[6]
  Potency: inactive
[7]
  outcome: inactive

## CCC(C)c1ccccc1O (stereo unspecified)
[1]
  Potency: inactive
[2]
  Potency: inactive
[3]
  Potency: inactive
[4]
  Potency: inactive
[5]
  Potency: inactive
[6]
  Potency: inactive
[7]
  outcome: inactive
[9]
  Potency: inactive

## O=C(/C=C/C=C/c1ccc2c(c1)OCO2)N1CCCCC1
[2]
  Potency: inactive
[4]
  Potency: inactive
[6]
  Potency: inactive
[8]
  Potency: inactive
[7]
  outcome: inactive
[9]
  Potency: inactive

## c1ccc2sc(SSN3CCOCC3)nc2c1
[1]
  Potency: inactive
[2]
  Potency: inactive
[4]
  Potency: inactive
[5]
  Potency: inactive
[6]
  Potency: inactive
[7]
  outcome: inactive
[9]
  Potency: inactive

## c1ccc2cc(Nc3ccc(Nc4ccc5ccccc5c4)cc3)ccc2c1
[1]
  Potency: inactive
[2]
  Potency: inactive
[3]
  Potency: inactive
[4]
  Potency: inactive
[5]
  Potency: inactive
[6]
  Potency: inactive
[7]
  outcome: inactive
[9]
  Potency: inactive

## CC(C)Oc1ccc2c(=O)c(-c3ccccc3)coc2c1
[1]
  Potency: inactive
[2]
  Potency: inactive
[3]
  Potency: inactive
[6]
  Potency: inactive
[8]
  Potency: inactive
[7]
  outcome: inactive

## O=C(O)c1ccccc1Nc1cccc(C(F)(F)F)c1
[1]
  Potency: inactive
[2]
  Potency: inactive
[6]
  Potency: inactive
[7]
  outcome: inactive
[9]
  Potency: inactive

## Brc1cc(Oc2cc(Br)c(Br)c(Br)c2Br)c(Br)c(Br)c1Br
[1]
  Potency: inactive
[2]
  Potency: inactive
[3]
  Potency: inactive
[5]
  Potency: 2.18 µM (active) and inactive
[6]
  Potency: inactive
[8]
  Potency: inactive
[7]
  outcome: inactive
[9]
  Potency: inactive

## Cc1ncc[nH]1
[1]
  Potency: inactive
[2]
  Potency: inactive
[3]
  Potency: inactive
[4]
  Potency: inactive
[5]
  Potency: inactive
[6]
  Potency: inactive
[7]
  outcome: inactive
